From PubChem
ALR inh – inhibitors of human ALR sulfhydryl oxidase, primary screen, biochemical, H2O2 detection, HRP-luminol luminescence, single point | inhibition, % (test concentration not listed) | AID 485317, 2010 | FAD-linked sulfhydryl oxidase ALR (Homo sapiens), P55789 | 3.8% of 290,000 active | purified ALR, DTT oxidation;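 active = mean replicate inhibition above about 79%, with every replicate also reaching it, limit read from the data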
PREPL inh – PREPL enzyme inhibitors, primary screen, biochemical, fluorescence polarization; recombinant PREPL, fluorescence polarization activity-based probe; inhibition, % at 5.96 µM; 0.68% of 320,000 active; in the data active = inhibition above about 43%
CHT PAM – CHT positive allosteric modulators, primary screen, cell-based, membrane potential dye, choline EC20. 0.49% of 310,000 active. CHT-expressing cells; stronger effect = higher value; LV-AA mutant CHT in HEK293 cells. B-score at 10 µM;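 active = initial fluorescence not abnormally high and integrated response B-score, plate-corrected, over 3 SD above library mean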
Target sequence (Q9GZV3 whole entry, looked up): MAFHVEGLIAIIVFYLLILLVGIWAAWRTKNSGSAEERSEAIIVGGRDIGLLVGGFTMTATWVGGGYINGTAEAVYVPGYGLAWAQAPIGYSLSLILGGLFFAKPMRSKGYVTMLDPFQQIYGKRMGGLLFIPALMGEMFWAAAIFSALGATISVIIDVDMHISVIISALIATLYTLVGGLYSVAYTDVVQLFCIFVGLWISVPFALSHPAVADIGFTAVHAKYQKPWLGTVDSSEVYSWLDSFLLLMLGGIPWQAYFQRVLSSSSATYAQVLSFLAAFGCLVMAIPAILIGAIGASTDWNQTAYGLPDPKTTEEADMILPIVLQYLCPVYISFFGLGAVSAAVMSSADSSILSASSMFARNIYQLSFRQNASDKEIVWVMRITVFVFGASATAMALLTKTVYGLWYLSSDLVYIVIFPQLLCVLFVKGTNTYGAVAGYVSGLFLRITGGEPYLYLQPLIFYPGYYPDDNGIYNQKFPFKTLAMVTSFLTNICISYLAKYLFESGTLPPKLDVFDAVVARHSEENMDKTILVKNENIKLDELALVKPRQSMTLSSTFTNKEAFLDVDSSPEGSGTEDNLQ
CHT block – inhibitors of human choline transporter CHT. CHT-expressing cells, membrane potential dye, choline response; stronger effect = lower value. 0.86% of 310,000 active. B-score at 10 µM;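 active = B-score over 3 SD under the library average, and starting fluorescence ratio not unusually high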;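 also: choline stimulus applied at its EC90 after an EC20 pre-addition; B-score computed on integrated fluorescence ratio after choline addition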
AI-2 QS modul – Vibrio harveyi AI-2 quorum sensing modulators, primary screen, JMH597 strain, luminescence/OD600 ratio; Vibrio harveyi JMH597 AI-2 luminescence/OD600 ratio, 9 h; stronger effect = lower value; strain lacks LuxN and CqsS sensors; 0 = neutral-control median; activity change, % at 7.5 µM; 0.4% of 300,000 active; in the data active = activity change below about -75%, passing the limit was not always enough;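 also: luminescence divided by OD600 gain over 9 h not by final OD600 alone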
CHT block conf – CHT inhibitors, confirmation, cell-based, membrane potential dye, duplicate. shares compounds with CHT block. CHT-expressing cells, choline membrane potential dye; LV-to-AA substituted CHT, HEK293 cells. CHT activity remaining % of control (stronger effect = lower value), % at 10 µM. 70% of 2,400 active. AID 493221, 2011;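 active = choline transporter activity left, mean of duplicates at 10 µM, below buffer-only control mean minus 3 SD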;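 also: depolarization triggered by choline at its EC90 following an EC20 pre-addition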
HEK293 CHT ctr – membrane potential effects in parental HEK293, counter-screen for CHT inhibitor project, cell-based, membrane potential dye; choline response; active = decrease or increase beyond buffer ±3SD; AID 493222, 2011; shares compounds with CHT block; 4% of 2,400 active; membrane potential ratio readout (active if shifted either direction beyond buffer ±3SD; no single direction) at 10 µM;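 also: parental cells lack the transporter so any hit is non-specific; ratio is peak minus trough fluorescence over baseline after EC90 choline challenge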
Each line names hits and unclear results; the compound was inactive in the other large screens (follow-up assays come after a bar, where shown). The list is not random: actives were taken first. Their share in the collection is about 5%.

C=CCNCCOCCOc1ccccc1-c1ccccc1	none
CCCc1cc(=O)[nH]c(SCc2cc(C(=O)OC)c(C)o2)n1	CHT block -5.98 | CHT block conf inactive | HEK293 CHT ctr inactive
CN(C)C(=O)c1cc(C(=O)c2ccccc2Cl)c[nH]1	none
CSc1ccc(C(=O)C2CCCN(C(=O)c3nonc3C)C2)cc1 (stereo unspecified)	CHT block -5.7 | CHT block conf 60% | HEK293 CHT ctr inactive
COCCN1Cc2cccc(C(=O)Nc3ccc(-c4nc5ccccc5[nH]4)cc3)c2C1=O	CHT block -8.3 | CHT block conf inactive | HEK293 CHT ctr inactive
CCOc1cc(/C=N/NC(=O)c2cccc(S(=O)(=O)N3CCCC3)c2)ccc1OCC(=O)N(C)C	none
CC(=O)Nc1ccc(NC(=O)C(C)OC(=O)/C=C/c2cn(-c3ccccc3)nc2-c2cccnc2)cc1 (stereo unspecified)	none
Cc1ccnc(SCc2cc(=O)c(OC(=O)c3ccco3)co2)n1	CHT block -5.76 | CHT block conf 60.7% | HEK293 CHT ctr inactive
Cc1ccc(C2SCC(=O)N2Cc2ccccc2)cc1 (stereo unspecified)	none
O=C(c1ccc2nccnc2c1)N1CCCC(Nc2ccc(F)c(F)c2)C1 (stereo unspecified)	none
CCOC(=O)c1c(CN(C)C)oc2cc(CN(C)C)c(O)c(CSc3ccccc3)c12	none
Cc1ccc2nc(-c3ccccc3)cc(C(=O)NCCCn3ccnc3)c2c1	CHT block -11 | CHT block conf 30% | HEK293 CHT ctr inactive
CCCCC(=O)Nc1ccc2c(c1)nc(CCN1CCN(c3ccccn3)CC1)n2C	none
Cc1sc2ncnc(NCc3ccco3)c2c1C	CHT block -5.4 | CHT block conf 65% | HEK293 CHT ctr inactive
Cc1cccc(NC(=O)CN2CCN(C(=O)c3c(C)nn(Cc4ccccc4)c3C)CC2)c1C	none (no result: CHT PAM, CHT block, AI-2 QS modul)
OCc1ccccc1OCCOc1ccc(Cl)c2cccnc12	CHT block -9.74 (no result: ALR inh) | CHT block conf 44.2% | HEK293 CHT ctr inactive
Cc1ccc2c(c1)N(CCCC(=O)NCC1COc3ccccc3O1)C(=O)CO2 (stereo unspecified)	CHT block -8.9 | CHT block conf 21% | HEK293 CHT ctr inactive
OCCC1CN(Cc2cc(F)ccc2F)CCN1CCCc1ccccc1 (stereo unspecified)	none
CC(C)Oc1ccc(CNC(=O)c2ccc3c(c2)N(C)CCS3)cc1	none
CC1CCC(NC(=O)c2ccc(NC(=O)CC3SC(N4CCCC4)=NC3=O)cc2)CC1 (stereo unspecified)	CHT block -11 | CHT block conf 11% | HEK293 CHT ctr inactive
O=C(COC(=O)c1ccccc1Oc1ccccc1)NCc1ccco1	CHT block -5.43 | CHT block conf inactive | HEK293 CHT ctr inactive
C=CCn1c(SCc2ccccc2C#N)nnc1-c1ccccc1O	CHT block -6.3 | CHT block conf inactive | HEK293 CHT ctr inactive
COc1ccccc1CCC(=O)OCC(=O)c1c(N)n(CC(C)C)c(=O)n(C)c1=O	CHT block -5.7 | CHT block conf 43% | HEK293 CHT ctr inactive
COc1ccc(-c2nc(C=O)cs2)cc1	CHT block -5.51 | CHT block conf 23.0% | HEK293 CHT ctr inactive
CC1CCN(CCNC(=O)CCS(=O)(=O)c2ccc(Br)cc2)CC1	CHT block -5.3 (no result: AI-2 QS modul) | CHT block conf inactive | HEK293 CHT ctr inactive
Cc1ccc(C(=O)Nc2cccc(-c3cn4ccccc4n3)c2)cc1	none
O=C(NCCCn1ccnc1)c1cn(-c2ccccc2)nc1-c1ccc(F)cc1	CHT block -6.9 | CHT block conf 36% | HEK293 CHT ctr inactive
COc1ccc(C2(O)CCN(C(=O)NC3CCCCC3)CC2)cc1	CHT block -7.82 | CHT block conf 35.7% | HEK293 CHT ctr inactive
COc1cc(C(CC(=O)N2CCCC2)c2c(OC)cc(OC)c3c(-c4ccccc4)cc(=O)oc23)cc(OC)c1OC (stereo unspecified)	none
COc1ccc(C2=CN3CCCCC3CC2=O)cc1OC (stereo unspecified)	none (no result: CHT PAM, CHT block, AI-2 QS modul)
C#CC[N+]1(CC#Cc2ccccc2)CCOCC1	none
CCCCN(CCCC)c1cn[nH]c(=O)c1Cl	CHT block -6.6 | CHT block conf 66% | HEK293 CHT ctr inactive
CC(C)c1nc2oc3c(N(C)CCO)ncnc3c2c2c1CCC2	CHT block -5.7 | CHT block conf inactive | HEK293 CHT ctr inactive
O=C(c1cccc(F)c1)N1CCC2(CC1)NCCc1[nH]cnc12	none (no result: ALR inh)
COc1ccc(-c2[nH]ncc2CN2CCC(OCc3ccccc3)CC2)c(F)c1	none
Cc1ccc2c(c1)N(CC(=O)NC1CCC(C)CC1)C(=O)CO2 (stereo unspecified)	CHT block -5.9 (no result: ALR inh) | CHT block conf inactive | HEK293 CHT ctr inactive
CC(=O)c1cccc(S(=O)(=O)N2CCC(C(=O)O)(c3ccccc3)CC2)c1	none (no result: ALR inh)
Cn1cccc1/C=N/n1c(-c2ccc(Cl)cc2)n[nH]c1=S	none
CC(=O)NC(Cc1cccc(F)c1)C(=O)NC1CCN(C(=O)c2cccc(C)c2)CC1 (stereo unspecified)	CHT block -7.8 | CHT block conf inactive | HEK293 CHT ctr inactive
C=C(C)COc1ccc(-c2[nH]ncc2-c2ccc(Br)cc2)c(O)c1	CHT block -5.5 | CHT block conf inactive | HEK293 CHT ctr inactive
O=c1cc(CSc2nc3cc(Cl)ccc3o2)nc2sccn12	CHT block -5.35 | CHT block conf 50.6% | HEK293 CHT ctr inactive
Cc1cc(C)c2cc(C=O)c(Cl)nc2c1	CHT block -6.1 | CHT block conf inactive | HEK293 CHT ctr inactive
CC1=C(C(=O)Nc2cccc(C(=O)NC3CCCC(C)C3C)c2)SCCO1 (stereo unspecified)	CHT block -5.6 | CHT block conf 57% | HEK293 CHT ctr inactive
O=C(Nc1ccc2c(c1)nc1n2CCOC1)c1ccccc1	none (no result: ALR inh)
CC(SCC(=O)O)c1nc2ccccc2[nH]1 (stereo unspecified)	CHT block -5.7 | CHT block conf inactive | HEK293 CHT ctr inactive
CC1CCN(CCNC(=O)C2CCCN(c3ncnc4c3nc3n4CCCCC3)C2)CC1 (stereo unspecified)	CHT block -10.5 | CHT block conf 32.1% | HEK293 CHT ctr inactive
COc1ccc(N2CCN(CCCNC(=O)C(=O)c3c(C)[nH]c4ccccc34)CC2)cc1	none
CC(CNC(=O)COc1ccc2c(c1)OCO2)c1ccccc1 (stereo unspecified)	none (no result: CHT PAM, CHT block, AI-2 QS modul)
